Shown are actives, neighbours in structure and some others; about 4% of the full set was active somewhere.
Anthrax LF inh2: inhibitors of Bacillus anthracis lethal factor protease; P15917; multiplex microsphere protease cleavage assay, LF; inhibition, % at 10 µM; actives 0.12% (n = 360,000); AID 588501; also: plate controls were buffer without enzyme for full effect and enzyme alone for no effect
BoNT A protease: blocks Botulinum neurotoxin A light chain protease; multiplex microsphere protease substrate cleavage, flow cytometry; inhibition, % at 10 µM; actives 0.17% (n = 360,000); also: plate controls were buffer without enzyme for full effect and enzyme alone for no effect
MazF activator: activators of E. coli MazEF toxin-antitoxin RNase. P0AE70. FAM/BHQ RNA-DNA oligo cleavage fluorescence, 5 h. activation, % at 20 µM. actives 0.32% (n = 350,000); in the data active = activation above about 50%
Target sequence (P0AE70 whole entry, looked up): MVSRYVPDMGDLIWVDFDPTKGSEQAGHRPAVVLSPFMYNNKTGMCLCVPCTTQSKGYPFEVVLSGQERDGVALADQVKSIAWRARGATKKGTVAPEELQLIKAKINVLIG
BoNT-F LC inh: blocks Botulinum neurotoxin F light chain protease. actives 0.22% (n = 360,000). Multiplex microsphere protease cleavage assay, flow cytometry. inhibition, % at 10 µM; in the data active = inhibition above about 35%, passing the limit was not always enough; inconclusive = no clear call, values can overlap the other calls; also: plate controls were buffer without enzyme for full effect and enzyme alone for no effect
Bead autofluor: compound fluorescence in toxin protease inhibitor counterscreen; compound autofluorescence counterscreen, microsphere flow cytometry; stronger effect = higher value; fluorescence intensity (test concentration not listed); actives 3.1% (n = 360,000); in the data active = fluorescence intensity above about 16000; inconclusive = no clear call, values can overlap the other calls
VHR inh abs: inhibitors of human VHR1 phosphatase (DUSP3) | P51452 | recombinant VHR phosphatase, pNPP absorbance | inhibition, % at 13.3 µM | actives 0.52% (n = 290,000); in the data active = inhibition above about 50%
Target sequence (P51452 whole entry, looked up): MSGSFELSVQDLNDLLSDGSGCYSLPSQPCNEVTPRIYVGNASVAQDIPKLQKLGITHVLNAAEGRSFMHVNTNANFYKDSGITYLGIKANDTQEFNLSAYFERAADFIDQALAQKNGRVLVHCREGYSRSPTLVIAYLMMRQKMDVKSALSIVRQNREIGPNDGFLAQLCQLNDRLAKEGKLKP
Numbers without * were called inactive; ? = inconclusive; nt = no result given; + = active, no number. Rule as the data show it, unless noted: active = inhibition above about 30%; inconclusive = no clear call, values can overlap the other calls; inactive = below that.

SMILES	Anthrax LF inh2	BoNT A protease	MazF activator	BoNT-F LC inh	Bead autofluor	VHR inh abs
COc1cc(C2C(C#N)=C(N)Oc3n[nH]c(-c4cccs4)c32)cc(OC)c1O (stereo not given)	0.6	-1.0	60.0*	0.5	3681	6.7
c1cncc(-c2noc(C34CC5CC(CC(C5)C3)C4)n2)c1	nt	nt	-14.9	nt	nt	24.4
COc1ccc(-c2nc(C#N)c(N3CCc4ccccc4C3)o2)cc1OC	-7.1	-2.4	-3.6	-5.0	17078*	6.4
COc1ccccc1CNc1nc(NCc2ccccc2F)c2sccc2n1	1.9	-0.5	nt	-2.4	2914	nt
COC(=O)C1CCN(C(=O)c2ccccc2Oc2ccccc2)CC1	-4.0	1.6	3.4	1.1	20014*	-7.7
CC(NC(=O)CN1CCc2ccccc21)c1ccccc1 (stereo not given)	?	?	2.8	?	8834	53.8*
CCCC(CCC)c1nnc(NC(=O)c2ccco2)s1	4.3	?	0.3	?	3713	59.7*
O=C(c1ccc(O)c(Cl)c1)N1CCN(S(=O)(=O)c2ccccc2)CC1	5.0	1.1	4.3	0.3	6134	2.3
Cc1cc(/C=C2\SC(=S)NC2=O)c(C)n1C1CC1	3.4	1.3	-6.4	3.1	20502*	-18.3
COC(=O)C(C(=O)NCC1CCCO1)C1CCCCCC1 (stereo not given)	-1.6	-0.4	15.3	-0.5	2838	-12.8
CC1(C)CC(C(CCN(Cc2ccccc2)C(=O)c2ccco2)c2ccc(F)cc2)CCO1 (stereo not given)	-1.3	-0.5	2.9	-3.9	2530	1.3
COc1ccc(CNC(=O)C[C@H]2C[C@H](C(=O)N3CCOCC3)[C@@]3(C)c4[nH]c5cc(-c6ccco6)ccc5c4CCN3C2=O)cc1OC	-6.3	-0.3	1.2	-6.4	3053	nt
CCOc1ccc(CCN2C(=O)CCC2(C)C(=O)NC(C)CC)cc1OCC (stereo not given)	2.3	-0.3	-13.3	0.0	23716*	2.7
COc1ccc(C)cc1NC(=O)COC(C)=O	-2.0	-0.5	6.5	-1.5	16638*	-2.0
Cn1c(/C(C#N)=C(\O)c2ccc(S(=O)(=O)N3CCCCC3)cc2)nc2ccccc21	-2.4	0.8	9.1	0.0	23146*	13.0
c1ccc(SCc2nc3ccccc3[nH]2)cc1	0.9	-6.9	2.5	-9.9	24904*	24.6
CC1(C)OC(c2ccccc2)=C/C(=C/C=C2C(=O)NC(=S)NC2=O)O1	nt	nt	+	nt	nt	9.0
CCN(C(=O)CSc1ncccn1)C1CCS(=O)(=O)C1 (stereo not given)	5.1	0.4	1.3	8.9	5914	28.6
CC1CCCN(C(=O)c2ccc3c(=O)n(Cc4ccc5c(c4)OCO5)c(=S)[nH]c3c2)C1 (stereo not given)	0.6	0.3	-6.0	-2.2	22529*	17.6
Cc1cc(/C=C(\C#N)C(=O)NCc2ccccc2)cc(C)c1O	-0.9	1.2	-2.2	5.7	5219	52.0*
CC(OC(=O)Cc1c[nH]c2ccccc12)C(=O)NC1(C#N)CCCCC1 (stereo not given)	5.3	-0.6	-4.0	-2.9	4424	7.4
O=c1cc(CO)oc2ccccc12	-0.2	-0.2	7.5	-0.8	4196	nt
O=C(CSc1ncnc2c(-c3ccc(Cl)cc3)nsc12)c1ccccc1	1.3	2.5	-17.6	-2.7	10227	17.6
Cc1ccc(SCCC(=O)N2CCCC2)cc1	-3.5	0.9	-3.8	3.8	11143	-3.9
Cc1ccc(OC(=O)c2ccc(N3CCOCC3)c([N+](=O)[O-])c2)cc1	-4.9	2.6	-8.6	2.6	19491*	23.5
SMILES	Anthrax LF inh2	BoNT A protease	MazF activator	BoNT-F LC inh	Bead autofluor	VHR inh abs
CCc1cc(-c2n[nH]c(=S)n2C(C)c2ccccc2)cs1 (stereo not given)	-0.2	5.6	1.7	4.6	21656*	-34.7
CSc1nc(C)cc(OCC#N)n1	-2.1	1.0	5.6	12.5	3214	14.1
COc1cc(-c2noc(C)c2/C=C/c2cccc([N+](=O)[O-])c2)cc(OC)c1OC	0.7	0.0	-9.8	-1.6	2967	-18.3
C=CCOc1ccc(CN(C)C(=O)CN2C(=O)c3ccccc3C2=O)cc1	3.3	3.0	4.3	-12.0	3874	6.7
O=C(NCCN1CCOCC1)c1ccc(NC(=O)C2COc3ccccc3O2)cc1 (stereo not given)	0.3	-0.4	-3.8	5.5	3913	8.5
O=C(OCn1ncc(Br)c(Br)c1=O)c1ccccc1Cl	-4.1	0.6	-1.1	-22.5	3438	2.6
O=c1[nH]c2cc3c(cc2cc1C(c1nnnn1Cc1ccccc1)N1CCCCCC1)OCCO3 (stereo not given)	4.6	9.3	-15.2	12.0	17658*	-1.8
O=C(c1ccco1)N(CCC(c1ccccc1)c1ccco1)Cc1ccc(F)cc1 (stereo not given)	-2.0	-0.3	-2.3	-0.1	16623*	19.7
Cc1ccc(O)c(C2=NCCNC(C(F)(F)C(F)F)=C2)c1	-1.2	-0.2	4.5	-1.0	23315*	-22.6
C=CCn1c(C)cc(C(=O)CSc2nc3ccccc3[nH]2)c1C	-3.1	?	1.1	0.8	23335*	29.7
c1csc(-c2nnc3ccccn23)c1	-3.7	?	3.5	9.4	18537*	-4.7
Cc1cc(S(=O)(=O)NCC(C)C)ccc1OCC(=O)NCc1ccccn1	-2.0	-2.7	-3.8	-4.5	21787*	-2.4
O=c1[nH]c2ccc(S(=O)(=O)Nc3ccc(Br)cc3)cc2[nH]1	10.6	8.8	-5.1	18.1	5248	-3.6
O=C(NCc1cccs1)c1nn2cccnc2c1Cl	-6.1	-0.1	1.8	-3.0	2927	17.0
O=C(NNC(=O)C1CCCCC1)c1cnccn1	0.8	2.6	-6.1	4.3	22696*	18.9
Cc1cccc(C)c1NC(=O)CSC(=S)N1CCCC1	-0.5	0.2	-1.5	2.0	3928	9.0
COCCNC(=O)c1cc(-c2cccs2)on1	-4.3	-0.2	1.6	-4.8	5329	23.6
CCOC(=O)N1CCC(c2nc(C)sc2C(=O)O)CC1	0.8	-0.2	6.4	5.0	7687	15.1
COc1cc(OC)cc(C(=O)Nc2nc(CC(=O)NCc3ccccc3OC)cs2)c1	-3.1	1.5	0.4	13.4	5030	nt
O=C(NC(NC(=S)Nc1cccc(Cl)c1)C(Cl)(Cl)Cl)OCc1ccccc1 (stereo not given)	-2.5	0.2	83.8*	0.4	10289	20.9
Cc1ccc(-c2nc3cc(NS(=O)(=O)c4ccc(C)cc4)ccc3o2)cc1	-7.6	7.3	2.7	5.3	20631*	1.6
CCC(=O)NCCc1nc2cc(NC(=O)c3ccccc3Cl)ccc2n1C	-9.0	-0.7	4.1	-33.2	3145	27.2
Cc1ccccc1OCCCCN1CCCCC1	9.0	0.5	2.3	20.0	3828	-14.6
